# Measurements as given in PubChem BioAssay (NCATS).
# Several values for one entry are separate records, joined by “and”; a condition that tells them apart may be missing. Equal entries are not always repeated. Inconclusive results are not listed. Activity calls are given as the source filed them. Unless noted, calls come from the whole dose curve; as a rule, active = well fitted curve in the direction sought with a large enough effect; inconclusive = small, poorly fitted or top-dose-only effect, or another doubt; inactive = no such curve, though single readings can be large; an effect the other way counts as inactive or inconclusive.
# Key:
# [1] = qHTS Assay for Identifying Gametocytocidal Compounds (AID 743244); note: potency is the fitted concentration of half-maximal effect;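 for max response: % is set by controls: 0 for no effect and ±100 for the full control effect; actives lower the fluorescent signal which means gametocytes are killed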; conditions: P. falciparum 3D7 stage III-V gametocytes, alamarBlue, 72 h; max response: stronger effect = lower value
# How it was run: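 Stage III-V P. falciparum 3D7 gametocytes, 20,000 per well, were exposed to compounds for 72 h at 37C, 5% CO2. AlamarBlue was then added for 24 h and viability was read as fluorescence at Ex 525/Em 598 nm.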
# [2] = qHTS assay for cell viability of HEK293 cells (AID 743288); conditions: ATP luminescence (CellTiter-Glo), 18 h; max response: stronger effect = lower value; note: % is set by controls: 0 for no effect and ±100 for the full control effect; nearly all actives have a fitted effect of over 50% in size
# How it was run: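 HEK293 parental, 2,000 cells/well; ≥5 h pre-incubation 37 C; pintool compound addition; 18 h, 37 C; CellTiter-Glo 30 min RT; luminescence read.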
# [3] = qHTS assay for cell viability of the p53RE-bla HCT-116 cell line (AID 743292); note: % is set by controls: 0 for no effect and ±100 for the full control effect; nearly all actives have a fitted effect of over 55% in size
# How it was run: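 In this qHTS counter-screen, metabolically competent p53RE-bla HCT-116 cells were counted via their ATP content. Compounds were applied for 16 h at 37 C and luciferase-coupled luminescence was measured.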
# [4] = qHTS profiling of the MIPE4 collection as inhibitors of Plasmodium falciparum (3D7) proliferation (AID 743344; call rule not given here;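 note: scaled between DMSO vehicle wells and 0.29 µM artemisinin as full inhibition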); conditions: P. falciparum 3D7 in erythrocytes, SYBR Green DNA fluorescence, 72 h; at 28.5 µM (top of the series)
# How it was run: (§1)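 Erythrocytes infected with P. falciparum (0.3% parasitemia, 2.5% hematocrit) incubated with compounds 72 h at 37 C, 5% CO2. Lysis with saponin/Triton buffer containing SYBR Green I, overnight at room temperature in the dark; DNA fluorescence (485/535 nm) normalised to 0.29 uM artemisinin and DMSO.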
# [5] = qHTS profiling of the MIPE4 collection as inhibitors of Plasmodium falciparum (DD2) proliferation (AID 743345; call rule not given here); conditions: P. falciparum Dd2 in erythrocytes, SYBR Green DNA, 72 h; at 28.5 µM (top of the series)
# How it was run: as §1
# [6] = qHTS profiling of the MIPE4 collection as inhibitors of Plasmodium falciparum (DD2) proliferation (Rep 2) (AID 743346; call rule not given here); conditions: P. falciparum Dd2 in erythrocytes, SYBR Green DNA, 72 h; at 28.5 µM (top of the series)
# How it was run: as §1
# [7] = qHTS profiling of the MIPE4 collection as inhibitors of Plasmodium falciparum (HB3) proliferation (AID 743347; call rule not given here;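 note: plate controls were DMSO vehicle wells for no effect and artemisinin wells for full effect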); conditions: P. falciparum HB3 in erythrocytes, SYBR Green DNA, 72 h; at 28.5 µM (top of the series)
# How it was run: as §1
# [8] = qHTS profiling for inhibitors of Plasmodium falciparum (3D7) proliferation (AID 743322);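 note: infected erythrocytes exposed to compound for 72 h before lysis; 100% = DMSO vehicle wells and 0% = 0.29 µM artemisinin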; conditions: P. falciparum 3D7 proliferation; at 28.7 µM (top of the series) unless noted
# How it was run: as §1
# [9] = qHTS profiling for inhibitors of Plasmodium falciparum (DD2) proliferation (AID 743323; call rule not given here); conditions: lower = more inhibition; at 28.7 µM (top of the series) unless noted
# How it was run: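 SYBR Green fluorescence (ex 485, em 535 nm) of lysed cultures gives parasite DNA content; wells normalized to artemisinin (0.29 uM) and DMSO controls. Infected red cells: 0.3% parasitemia, 2.5% hematocrit, 72 h, 37 C.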
# [10] = qHTS profiling for inhibitors of Plasmodium falciparum (HB3) proliferation (AID 743324); conditions: Plasmodium falciparum HB3 blood-stage proliferation; at 28.7 µM (top of the series) unless noted;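 note: 100% = DMSO vehicle wells and 0% = artemisinin-treated control wells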
# How it was run: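 P. falciparum HB3 grown in erythrocytes (0.3% parasitemia, 2.5% hematocrit final) with compound for 72 h at 37 C, 5% CO2. Parasite DNA detected by SYBR Green after saponin/triton lysis overnight; normalized to 0.29 uM artemisinin and DMSO.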
smiles,measurement,setting,value
CO,max response,[1],16% (inactive)
same,max response,[2],1.36% (inactive)
same,outcome,[3],inactive
CCOC(C)OCC,max response,[1],16.8% (inactive)
same,max response,[2],7.3% (inactive)
same,outcome,[3],inactive
c1ccc2ccccc2c1,max response,[1],6.18% (inactive)
same,max response,[2],-14.2% (inactive) and 4.14% (inactive)
same,outcome,[3],inactive
Nc1ncnc2c1ncn2[C@H]1CC[C@@H](CO)O1,max response,[1],-3.96% (inactive)
same,max response,[2],-8.27% (inactive) and 0.717% (inactive)
same,outcome,[3],inactive
COC(=O)c1ccccc1O,max response,[1],3.79% (inactive)
same,max response,[2],-4.62% (inactive) and -2.27% (inactive)
same,outcome,[3],inactive
CC[C@H]1OC(=O)[C@H](C)[C@@H](O[C@H]2C[C@@](C)(OC)[C@@H](O)[C@H](C)O2)[C@H](C)[C@@H](O[C@@H]2O[C@H](C)C[C@H](N(C)C)[C@H]2O)[C@](C)(O)C[C@@H](C)CN(C)[C@H](C)[C@@H](O)[C@]1(C)O,max response,[2],-7.47% (inactive)
same,outcome,[3],inactive
CC[C@H]1OC(=O)[C@H](C)[C@@H](O[C@H]2C[C@@](C)(OC)[C@@H](O)[C@H](C)O2)C(C)[C@@H](O[C@@H]2O[C@H](C)C[C@H](N(C)C)[C@@H]2O)[C@](C)(OC)C[C@@H](C)C(=O)[C@H](C)[C@@H](O)[C@]1(C)O (some centres undefined),"parasite growth, % of DMSO control",[4],19.7%
same,"parasite growth remaining, % of DMSO control (lower = more inhibition)",[5],35.4%
same,"parasite growth, % of control (lower = inhibition)",[6],38.9%
same,"growth, % of control",[7],37.4%
CO[C@H]1O[C@@H]2O[C@@]3(C)CC[C@H]4[C@H](C)CC[C@@H]([C@H]1C)[C@@]24OO3,Potency,[1],83.3 nM (active)
same,remaining parasite growth % (stronger effect = lower value),[8],-0.372% [at 57.5 µM]
same,"activity, percent of control",[9],-0.375% [at 57.5 µM]
same,"remaining proliferation (% of control), lower = more inhibition",[10],0.0422% [at 57.5 µM]
O=P(O)(O)O,max response,[1],-3.37% (inactive)
same,max response,[2],-7.47% (inactive)
same,outcome,[3],inactive
O.O.O.O.O.O.O.O=S(=O)([O-])[O-].[Co+2],max response,[1],0.797% (inactive)
same,max response,[2],1.41% (inactive)
same,outcome,[3],inactive
CCCCC,max response,[1],2.54% (inactive)
same,max response,[2],-0.392% (inactive)
same,outcome,[3],inactive
